PubChem BioAssay (NCI)
This is part of a sample that, as a whole, favours compounds with a hit. Of some 83,000 tested, about 20% had one in any assay.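 Results are percent growth after 48 hours of single-concentration exposure. 100 means growth as in untreated cells, lower positive values show inhibition; negative values down to -100 show cell death.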 Unmarked numbers belong to inactive results. Activity calls are given as the source filed them. How the source made its calls: active means growth percent below 10; inactive means the rest.

Assays:
Assay in all cases: NCI-60 one-dose screen, 48 h (100 = growth as untreated, 0 = no growth, -100 = all killed)
Conditions in all cases: 10 µM unless noted
NCI-H23 lung = tested on: NCI-H23 lung
NCI-H226 lung = tested on: NCI-H226 lung
NCI-H322M lung = tested on: NCI-H322M lung
HOP-62 NSCLC = tested on: HOP-62 NSCLC
HOP-92 NSCLC = tested on: HOP-92 NSCLC
A549/ATCC NSCLC = tested on: A549/ATCC NSCLC
786-0 renal = tested on: 786-0 renal
COLO 205 colon = tested on: COLO 205 colon
DU-145 prostate = tested on: DU-145 prostate
K-562 leukemia = tested on: K-562 leukemia
MALME-3M melanoma = tested on: MALME-3M melanoma
MDA-MB-231 breast = tested on: MDA-MB-231 breast
RXF 393 renal = tested on: RXF 393 renal
SF-268 CNS = tested on: SF-268 CNS
SF-295 CNS = tested on: SF-295 CNS
SF-539 CNS = tested on: SF-539 CNS
UACC-257 melanoma = tested on: UACC-257 melanoma
NCI-H522 lung = tested on: NCI-H522 lung
M14 melanoma = tested on: M14 melanoma
NCI-H460 lung = tested on: NCI-H460 lung

| Compound | growth (NCI-H23 lung) | growth (NCI-H226 lung) | growth (NCI-H322M lung) | growth (HOP-62 NSCLC) | growth (HOP-92 NSCLC) | growth (A549/ATCC NSCLC) | growth (786-0 renal) | growth (COLO 205 colon) | growth (DU-145 prostate) | growth (K-562 leukemia) | growth (MALME-3M melanoma) | growth (MDA-MB-231 breast) | growth (RXF 393 renal) | growth (SF-268 CNS) | growth (SF-295 CNS) | growth (SF-539 CNS) | growth (UACC-257 melanoma) | growth (NCI-H522 lung) | growth (M14 melanoma) | growth (NCI-H460 lung) |
| --- | --- | --- | --- | --- | --- | --- | --- | --- | --- | --- | --- | --- | --- | --- | --- | --- | --- | --- | --- | --- |
| O=C(Nc1ccc2cc3ccc(NC(=O)N4CCCCCC4)cc3nc2c1)N1CCCCCC1 | -39% (active) | -58.5% (active) | 31.4% | -47.4% (active) | -77.8% (active) | -11.3% (active) | -57.9% (active) | -48.8% (active) | -25.7% (active) | -11.1% (active) | -85.3% (active) | -69.1% (active) | -76.3% (active) | -41.3% (active) | -79.4% (active) | -71.1% (active) | -75.7% (active) | – | – | – |
| C=C1C(=O)O[C@H]2[C@H]1CC/C(CNC(=O)/C=C/c1ccccc1F)=C\CC[C@@]1(C)O[C@@H]21 | 64.8% | 71.9% | 73.9% | 74.5% | -28.2% (active) | 52.9% | -58.4% (active) | -45% (active) | 4.9% (active) | 2.05% (active) | -43.9% (active) | 16.9% | -90.5% (active) | 47.4% | 75.1% | -50.4% (active) | -6.45% (active) | -73.5% (active) | -32.5% (active) | – |
| CN1CCCC1=Nc1ccccc1 | 93.7% | 104% | 99.2% | 103% | 89% | 97.9% | 115% | 110% | 116% | 100% | 104% | 109% | 103% | 124% | 96.7% | 113% | 101% | 83.2% | 117% | – |
| NC(=S)N/N=C/c1ccc(OC(=O)COc2cc(Cl)c(Cl)cc2Cl)cn1 | 28.1% | 84.6% | 57.2% | 85.6% | 48.6% | 107% | 19.9% | 117% | 36.4% | 48.6% | 75.7% | 82.6% | 50.1% | 41.2% | 134% | 29.5% | 78.9% | 23.8% | 41.2% | – |
| C=C(C)[C@@H]1CC[C@]2(C=O)CC[C@]3(C)[C@H](CC[C@@H]4[C@@]5(C)CCCNC(C)(C)[C@@H]5CC[C@]43C)[C@@H]12 | 78.7% | 91.7% | 91.5% | – | 54.5% | 62.2% | 80.9% | -78.8% (active) | 77.6% | 0.984% (active) | 77.7% | 91.2% | 85.9% | 90.8% | 105% | 90.1% | 86.6% | 84.1% | 81% | 16.7% |
| CCc1nc(C)cn1C(=O)OCc1nc2nc(Cl)nc(N3CCOCC3)c2[nH]1 | 28.9% | -75% (active) | 64.2% | 47.9% | -50.2% (active) | 15.1% | -77.4% (active) | -84.5% (active) | -37.3% (active) | 1.14% (active) | -67.8% (active) | -42.9% (active) | – | -64% (active) | 79.5% | -74.8% (active) | -80.8% (active) | -75.5% (active) | -56.8% (active) | – |
| CC(c1ccccc1)n1ccnc1CO (centres undefined) | 96.5% | 100% | 101% | 105% | 66.5% | 109% | 105% | 106% | 113% | 105% | 85.5% | 104% | 101% | 107% | 96.1% | 106% | 106% | 98.8% | 109% | – |
| O=C(O)c1ccc[n+](CC(=O)N2CCN(c3cc4c(cc3F)c(=O)c(C(=O)O)cn4C3CC3)CC2)c1 | 87.7% | 93.7% | 103% | 105% | 109% | 106% | 58.9% | 45.4% | 96.1% | – | -34% (active) | 98.3% | – | 70.1% | 116% | 69.1% | 80.1% | -86.6% (active) | 64.6% | – |
| CCN(CC)CCCCCCNc1cc(OC)cc2cccnc12 | 85.5% | 97.4% | 96% | 92.1% | 85.2% | 80.3% | -50.7% (active) | -68.9% (active) | 40.8% | -47.8% (active) | -77.4% (active) | 32.6% | – | 79.3% | 86.5% | 68.5% | 115% | 5.26% (active) | -28.7% (active) | – |
| COc1ccc(C(=O)c2cc3c(N)c(C(=O)Nc4cccc(Cl)c4C)sc3nc2C)cc1 | 29.3% | 44% | 52.6% | 29.1% | 27.7% | – | 29% | -26.2% (active) | 9.62% (active) | 2.9% (active) | 54.5% | 15% | – | 18.4% | 26.5% | -10.2% (active) | 57.6% | -8.11% (active) | 5.63% (active) | – |
| O=CNc1cc(Cl)cc(Cl)c1 | 102% | 102% | 104% | 102% | 106% | 102% | 104% | 107% | 109% | 97.5% | 103% | 85.6% | 113% | 106% | 102% | 100% | 97.4% | 95.4% | 103% | – |
| COc1ccc(C(=O)c2cc3c(N)c(C(=O)Nc4cccc(Cl)c4)sc3nc2C)cc1 | 35.1% | 61.9% | 57.2% | 44.9% | 86.9% | 32.3% | 51.6% | -1.48% (active) | 18% | 6.91% (active) | 51.2% | 28.4% | – | 44.7% | 31.3% | -15.5% (active) | 71.4% | -4.67% (active) | 17.9% | – |
